{
  "source": "the supplement of paper PMC8975748",
  "note": "Counter-ions that a name gives are not always drawn.",
  "data": [
    {"system": "Saccharomyces cerevisiae BY4741 SeMeCo community", "test": "z-score of prototroph abundance vs DMSO median; higher = larger share of this subpopulation than in DMSO controls", "details": "10 µM; 24 h; SM minimal medium; subpopulation (auxotrophy): Prototroph", "procedure,_shortened": "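Cells of a Saccharomyces cerevisiae BY4741 community, carrying four plasmids that each restored one auxotrophy and encoded a distinct fluorescent protein, were pre-grown overnight to OD600 1.0 and diluted to 0.3. A 70 µl volume was added to 384-well plates acoustically predosed with library drugs (10 µM final) and grown 24 h in minimal SM medium. After paraformaldehyde fixation, automated confocal microscopy was used, with single-auxotroph fluorescent strains for thresholds and autofluorescence correction. The abundance of each subpopulation was scored as a z-score against the vehicle-well median.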", "values": [
      {"compound": "COc1cc(O)c(C(=O)Nc2nc(C(=O)NCCN(C(C)C)C(C)C)cs2)cc1OC", "note": "[Acotiamide hydrochloride]", "z-score of prototroph abundance": -0.4},
      {"compound": "Cc1ncc([N+](=O)[O-])n1CC(O)CCl", "note": "(stereo not drawn) [Ornidazole]", "z-score of prototroph abundance": 0.34},
      {"compound": "OC(CCCN1CCCCC1)(c1ccccc1)c1ccccc1", "note": "[Diphenidol HCl]", "z-score of prototroph abundance": -0.42},
      {"compound": "Cc1ccccc1OCC(O)CO", "note": "(stereo not drawn) [Mephenesin]", "z-score of prototroph abundance": 0.89},
      {"compound": "CC(C)c1c(C(=O)Nc2ccccc2)c(-c2ccccc2)c(-c2ccc(F)cc2)n1CC[C@@H](O)C[C@@H](O)CC(=O)O", "note": "[Atorvastatin Calcium]", "z-score of prototroph abundance": -7.41},
      {"compound": "C[C@@H](O)[C@H]1C(=O)N2C(C(=O)[O-])=C(SC3Cn4cnc[n+]4C3)[C@H](C)[C@H]12", "note": "(stereo partly drawn) [Biapenem]", "z-score of prototroph abundance": 0.75},
      {"compound": "Cc1cc(=O)n(-c2ccccc2)n1C", "note": "[Antipyrine]", "z-score of prototroph abundance": 0.87},
      {"compound": "Oc1c(Cl)cc(Cl)c2cccnc12", "note": "[Chloroxine]", "z-score of prototroph abundance": -16.8},
      {"compound": "CC1(C)CC[C@]2(C(=O)O)CC[C@]3(C)C(=CC[C@@H]4[C@@]5(C)CC[C@H](O)C(C)(C)[C@@H]5CC[C@]43C)[C@@H]2C1", "note": "[Oleanolic Acid]", "z-score of prototroph abundance": -0.29},
      {"compound": "CCOC(=O)C1=C(C)NC(C)=C(C(=O)OC)C1c1cccc(Cl)c1Cl", "note": "(stereo not drawn) [Felodipine]", "z-score of prototroph abundance": 2.53},
      {"compound": "O=C1CCc2cc(OCCCCc3nnnn3C3CCCCC3)ccc2N1", "note": "[Cilostazol]", "z-score of prototroph abundance": 0.97},
      {"compound": "Cc1nnc(SCC2=C(C(=O)O)N3C(=O)[C@@H](NC(=O)Cn4cc(Cl)c(=O)c(Cl)c4)[C@H]3SC2)s1", "note": "[Cefazedone]", "z-score of prototroph abundance": 0.73},
      {"compound": "CS(=O)(=O)c1ccc([C@@H](O)[C@@H](CO)NC(=O)C(Cl)Cl)cc1", "note": "[Thiamphenicol]", "z-score of prototroph abundance": 0.25},
      {"compound": "O=c1cc(-c2ccc(O)c(O)c2)oc2cc(O)cc(O)c12", "note": "[Luteolin]", "z-score of prototroph abundance": -0.73},
      {"compound": "CN1C[C@@H]2C[C@H]1CN2c1cc2c(cc1F)c(=O)c(C(=O)O)cn2C1CC1", "note": "[Danofloxacin Mesylate]", "z-score of prototroph abundance": 0.27},
      {"compound": "CC(=O)Oc1ccccc1C(=O)O", "note": "[Aspirin]", "z-score of prototroph abundance": -0.19},
      {"compound": "Cc1noc(NS(=O)(=O)c2ccc(N)cc2)c1C", "note": "[Sulfisoxazole]", "z-score of prototroph abundance": -1.42},
      {"compound": "O=C1C(CC[S+]([O-])c2ccccc2)C(=O)N(c2ccccc2)N1c1ccccc1", "note": "(racemic) [(+/-)-Sulfinpyrazone]", "z-score of prototroph abundance": 0.12},
      {"compound": "CCCCCCCCCC(=O)N[C@@H](Cc1c[nH]c2ccccc12)C(=O)N[C@H](CC(N)=O)C(=O)N[C@@H](CC(=O)O)C(=O)N[C@@H]1C(=O)NCC(=O)N[C@@H](CCCN)C(=O)N[C@@H](CC(=O)O)C(=O)N[C@H](C)C(=O)N[C@@H](CC(=O)O)C(=O)NCC(=O)N[C@H](CO)C(=O)N[C@@H]([C@H](C)CC(=O)O)C(=O)N[C@@H](CC(=O)c2ccccc2N)C(=O)O[C@@H]1C", "note": "[Daptomycin]", "z-score of prototroph abundance": -0.94},
      {"compound": "CCn1cc(C(=O)O)c(=O)c2cc(F)c(N3CCN(C)CC3)cc21", "note": "[Pefloxacin Mesylate]", "z-score of prototroph abundance": 0.1},
      {"compound": "CN(C)CCC=C1c2ccccc2CCc2ccccc21", "note": "[Amitriptyline HCl]", "z-score of prototroph abundance": 0.95},
      {"compound": "COc1ccccc1OCC(O)CN1CCN(CC(=O)Nc2c(C)cccc2C)CC1", "note": "(stereo not drawn) [Ranolazine]", "z-score of prototroph abundance": -0.25},
      {"compound": "COc1cc(C(C)=O)ccc1OCCCN1CCC(c2noc3cc(F)ccc23)CC1", "note": "[Iloperidone]", "z-score of prototroph abundance": -0.06},
      {"compound": "Cc1ccc(Sc2ccccc2N2CCNCC2)c(C)c1", "z-score of prototroph abundance": 0.66},
      {"compound": "Nc1ccc(S(=O)(=O)Nc2ccccn2)cc1", "note": "[Sulfapyridine]", "z-score of prototroph abundance": 0.95},
      {"compound": "CN1CC(=O)N2[C@H](c3ccc4c(c3)OCO4)c3[nH]c4ccccc4c3C[C@@H]2C1=O", "note": "[Tadalafil]", "z-score of prototroph abundance": -0.42},
      {"compound": "O=C(c1ccc(OCCN2CCCCC2)cc1)c1c(-c2ccc(O)cc2)sc2cc(O)ccc12", "note": "[Raloxifene HCl]", "z-score of prototroph abundance": 0.44},
      {"compound": "N#CC(c1ccc(Cl)cc1)c1c(Cl)cc(-n2ncc(=O)[nH]c2=O)cc1Cl", "note": "(stereo not drawn) [Diclazuril]", "z-score of prototroph abundance": 1.02},
      {"compound": "O=C1NCC2(CCN(CCc3ccccc3)CC2)O1", "note": "[Fenspiride HCl]", "z-score of prototroph abundance": -0.38},
      {"compound": "CCCN[C@H]1CCc2nc(N)sc2C1", "note": "[Pramipexole dihydrochloride]", "z-score of prototroph abundance": 0.25},
      {"compound": "O=C(O)c1ccccc1O", "note": "[Salicylic acid]", "z-score of prototroph abundance": 0.79},
      {"compound": "CCCOc1ccc(C(=O)OCCN(CC)CC)cc1N", "note": "[Proparacaine HCl]", "z-score of prototroph abundance": 0.46},
      {"compound": "CC(C)(O/N=C(\\C(=O)N[C@@H]1C(=O)N2C(C(=O)[O-])=C(C[n+]3ccccc3)CS[C@H]12)c1csc(N)n1)C(=O)O", "note": "[Ceftazidime]", "z-score of prototroph abundance": 0.11}
    ]}
  ]
}
